Bioassay records from PubChem BioAssay.
Tau fibril ThT: blocks human tau fibril formation measured by thioflavin T; P10636; recombinant tau K18 P301L, heparin-induced fibrillization, ThT fluorescence; Potency, µM (highest dose often 57.4 µM), for inactives: at the top dose activity, negative = inhibition, most hits filed as inhibitors; 2.1% of 270,000 active; AID 1460; note: potency is the fitted concentration of half-maximal effect; nearly all actives have a fitted effect of over 55% in size
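Aggregation was driven by heparin (20 uM final) acting on recombinant tau […] bearing P301L in 100 mM sodium acetate pH 7; fibrils were detected with Thioflavin T.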
Tau FP inhib: blocks human tau fibril formation measured by polarization | P10636 | K18 P301L tau heparin fibrillization, Alexa594 FP, 6 h | Potency, µM (titrated, usually from 57.7 µM), for inactives: at the highest dose activity, negative = inhibition, actives largely listed as inhibitors | 0.39% of 280,000 active | AID 1468; note: potency is the fitted concentration of half-maximal effect; nearly all actives have a fitted effect of over 55% in size
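Read-out: fluorescence polarization of Alexa 594-labeled tau (0.24 uM), 555 nm excitation, 632 nm emission. Mixtures held 15 uM unlabeled K18 P301L, compound and 20 uM heparin, pH 7 acetate buffer, incubated 6 hr at 37 C.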
USP1-UAF1 inh: blocks the human USP1/UAF1 deubiquitinase complex. O94782. recombinant USP1/UAF1, Ub-Rhodamine cleavage fluorescence. Potency, µM (doses to about 57.1 µM), without a hit: at the top dose activity change, negative = inhibition, actives largely listed as inhibitors. 0.23% of 390,000 active; note: potency is the fitted concentration of half-maximal effect; nearly all actives have a fitted effect of over 60% in size
Target sequence (O94782 whole entry, looked up): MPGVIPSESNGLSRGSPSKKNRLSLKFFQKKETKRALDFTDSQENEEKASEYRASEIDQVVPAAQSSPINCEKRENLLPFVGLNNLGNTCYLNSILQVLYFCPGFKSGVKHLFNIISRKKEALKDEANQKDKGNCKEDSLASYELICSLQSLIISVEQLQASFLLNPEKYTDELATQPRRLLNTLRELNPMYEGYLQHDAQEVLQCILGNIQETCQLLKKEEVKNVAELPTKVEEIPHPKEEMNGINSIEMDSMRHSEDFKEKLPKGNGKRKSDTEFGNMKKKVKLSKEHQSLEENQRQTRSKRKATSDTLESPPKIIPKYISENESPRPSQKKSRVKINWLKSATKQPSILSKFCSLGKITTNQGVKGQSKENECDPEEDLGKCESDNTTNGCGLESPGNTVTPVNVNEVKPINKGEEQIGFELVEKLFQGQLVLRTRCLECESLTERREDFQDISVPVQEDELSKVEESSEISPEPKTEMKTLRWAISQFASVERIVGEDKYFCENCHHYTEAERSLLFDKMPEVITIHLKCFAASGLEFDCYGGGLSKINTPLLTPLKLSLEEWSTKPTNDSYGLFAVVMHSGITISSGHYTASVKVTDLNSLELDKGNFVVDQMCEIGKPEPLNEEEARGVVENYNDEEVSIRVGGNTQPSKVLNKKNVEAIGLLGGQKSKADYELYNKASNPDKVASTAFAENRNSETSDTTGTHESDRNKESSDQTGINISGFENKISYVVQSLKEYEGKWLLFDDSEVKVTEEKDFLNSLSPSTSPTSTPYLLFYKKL
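In this screen, compounds sit with the deubiquitinase complex (1nM) for 15 min at room temperature before Ub-Rho is added at 150nM final. Fluorescence rise is then followed for 6 reads every 60 seconds.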
FBPA coupling cs: inhibits coupling enzyme system, counter-screen for aldolase hits. AID 2472. activity change, negative = inhibition, % at 58.2 µM, hits read low. coupling enzyme system counterscreen, AmpLite Red fluorescence. 0.67% of 290,000 active; in the data active = activity change below about -30%
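Counterscreen lacking aldolase: glyceraldehyde-3-phosphate coupling-enzyme reagent preincubated 10 min at RT with compound (at 57.5 uM final), then substrate/coupling system with AmpLite Red added; fluorescence read at 525/598 nm after 20 min RT.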
Tau fluor counter: counter-screen for tau fibril formation inhibitors. 0.93% of 280,000 active. tau K18 P301L Alexa594 fluorescence, heparin fibrillization. Potency, µM (series often up to 57.7 µM), inactives show top-dose activity change, negative = decrease; note: potency is the fitted concentration of half-maximal effect; nearly all actives have a fitted effect of over 55% in size
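Human tau K18 P301L (15 uM unlabeled, 0.24 uM Alexa 594-labeled) in 100 mM sodium acetate pH 7 with 20 uM heparin, 6 hr at 37 C. ThT 30 uM added, 1 hr ambient; Alexa 594 FP and total fluorescence read at 555/632 nm.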
Active calls of the source: *; u = inconclusive; x = no result given; ! = not active in a repeat; [ ] = another dose, or the depositor's remark. Compounds with a hit are over-represented: about 2.3% of the library has one in this group of screens. Unless noted, calls come from the whole dose curve; as a rule, active = well fitted curve in the direction sought with a large enough effect; inconclusive = small, poorly fitted or top-dose-only effect, or another doubt; inactive = no such curve, though single readings can be large; an effect the other way counts as inactive or inconclusive. % is set by controls: 0 for no effect and ±100 for the full control effect.

SMILES	Tau fibril ThT	Tau FP inhib	USP1-UAF1 inh	FBPA coupling cs	Tau fluor counter
O=C(Nc1ccccc1C(F)(F)F)c1ccc(F)c(S(=O)(=O)N2CCc3ccccc3C2)c1	-6.3%	-19.2%	-17.0%	x	u
C=CCNC(=S)N1CCN(c2ccc([N+](=O)[O-])cc2)CC1	12.6µM*	0.6%	-2.4%	0.3	-9.8%
COc1cc(NS(=O)(=O)c2ccc(Nc3nc(-c4ccccn4)cs3)cc2)nc(OC)n1	-12.6%	14.2%	u	8.3	-26.2%
Cc1ccc(-c2nc(N)sc2-c2ccccc2)cc1C	u	3.1%	-25.0%	-10.3	10µM*[quencher]
O=C(Nc1cccc([N+](=O)[O-])c1)Nc1ccc2c(c1)OCCO2	u	4.7%	u	-4.8	14.1µM*[quencher]
Nc1cccc2c1C(=O)N(C(=O)/C=C/c1cccc(Br)c1)C2=O	25.1µM*	u	u	3.8	-23.7%
Cc1ccc(NC(=O)c2cc3c([nH]c2=O)CC(C)(C)CC3=O)c(C)c1	-5.9%	-4.2%	-8.3%	x	-4.7%
CN(C)c1ccc(Nc2nc3ccccc3n3nnnc23)cc1	7.94µM*	12.9%	-6.9%	x	11.2µM*[quencher]
Cn1c(-c2ccc(=O)[nH]c2)nc2ccccc21	u	u	-9.3%	-33.1*	-7.3%
CCCN(CCC(=O)Nc1ccccc1F)CC1CC1	-4.9%	-7.3%	1.2%	0.7	-6.4%
Fc1ccc2[nH]c(-c3cccs3)cc2c1	u	u	-3.8%	x	11.2µM*[quencher]
Cc1ccc(C)c2[nH]c(=O)c(C(c3nnnn3Cc3ccco3)N3CCc4ccccc4C3)cc12 (centres undefined)	31.6µM*	u	-11.3%	-34.0*	-18.2%
CC(C)(C)CC(=O)Nc1cccc(-c2cn3cccnc3n2)c1	7.1%	1.8%	-3.2%	0.0	8.1%
CC(C)=CCC/C(C)=C/Cc1c(O)ccc(C(=O)/C=C/c2ccc(O)cc2)c1O	20µM*	7.94µM*	-21.6%	-5.0	4.47µM*[quencher]
CCN1c2ccccc2N(C)C1(C)c1ccccc1 (centres undefined)	4.47µM*	15.8µM*	u	-52.7*	u
COc1ccc(/C=N/N(Cc2ccccc2)c2ccccc2)cc1O	u	u	-15.4%	-5.9	14.1µM*[quencher]
COc1ccc(-c2onc(C)c2C)cc1S(=O)(=O)NC1CCC(C)CC1 (centres undefined)	-2.8%	1.1%	-9.4%	x	-22.1%
Clc1ccc(/C=N/c2c(-c3ccco3)nc3ccccn23)cc1	25.1µM*	u	-18.7%	-28.1	25.1µM*[quencher]
CC1(C)CC(=O)c2cc(C(=O)NC3CCSC3=O)c(=O)n(-c3ccccc3)c2C1 (centres undefined)	u	-11.2%	0.4%	-5.1	-14.1%
CCN1CC2=C(OC(N)=C(C#N)C2c2cccs2)/C(=C\c2cccs2)C1 (centres undefined)	14.1µM*	-13.0%	u	0.4	u
COc1ccc(NC(=O)C(=O)NCC(c2cccnc2)N2CCc3ccccc3C2)cc1 (centres undefined)	14.1µM*	u	-26.2%	x	u
O=C(Nc1ccccc1)N(Cc1cccs1)c1ccc(F)cc1	-4.7%	u	-4.8%	x	-7.8%
CN(CCO)CCOCCOc1cccc2ccccc12	-3.6%	2.8%	-1.8%	-47.2*	0.8%
O=C(Nc1cc(Cl)cc(Cl)c1)c1ccc(F)c(S(=O)(=O)NC2CCCCC2)c1	4.9%	7.08µM*	4.1%	x	u
O=[N+]([O-])c1ccc(C=NN2CCOCC2)s1	x	x	-10.4%	x	x
SMILES	Tau fibril ThT	Tau FP inhib	USP1-UAF1 inh	FBPA coupling cs	Tau fluor counter
CCOc1ccccc1/C=C/c1onc(C)c1S(=O)(=O)N1CCC(C(=O)N2CCCCC2)CC1	-3.5%	5.0%	-13.5%	x	-4.4%
CN(C)S(=O)(=O)c1cccc(NC(=S)N/N=C/c2cc(Br)ccc2O)c1	u	u	-4.3%	0.8	7.94µM*[quencher]
CCCc1ccc(O)c(N=Cc2cc(Br)cc(OCC)c2O)c1	14.1µM*	-10.8%	u	-4.6	-23.4%
O=c1oc2cc(O)ccc2cc1-c1ccccc1	x	x	-15.3%	2.7	x
Cc1ccc2[nH]c3c(c2c1)CCc1cn[nH]c1-3	12.6µM*	u	-15.9%	-18.6	25.1µM*[quencher]
O=[N+]([O-])c1ccc(/C=N\N2CCN(c3ccc(Cl)cc3)CC2)cc1	2.24µM*	2.9%	-17.1%	1.5	-16.1%
CCn1cnc2cc(NCc3ccc(N(C)C)cc3)ccc21	u	5.6%	-18.9%	-1.5	11.2µM*[quencher]
Nc1nc(N)c(N=Nc2ccc(Cl)cc2)c(=O)[nH]1	u	8.2%	-11.1%	4.2	-2.2%
CN1CCc2c(sc3c2C(=O)NC(/C=C\c2ccccc2)N3)C1 (centres undefined)	17.8µM*	-14.6%	u	-8.3	-17.5%
CC(=O)Nc1nonc1-c1nnc(SCC(=O)Nc2ccc(C)c(Cl)c2)n1C	2.4%	u	-1.3%	x	-9.0%
COc1ccc(Nc2nc(-c3ccccc3)nc3ccccc23)cc1	x	x	u	0.3	x
COc1cccc(C(=O)NC2CC3CCCC(C2)N3CC(=O)Nc2ccccc2)c1 (centres undefined)	u	-0.1%	-20.2%	-35.7*	-16.9%
CCOc1ccc(CNC(=O)c2cc3c(=O)n(C)c4ccccc4c3s2)cc1	3.0%	-4.8%	-11.3%	x	-6.1%
O=[N+]([O-])c1cccc(N=Cc2ccccc2)c1	x	x	4.9%	x	x
Cc1ccc(C(C)NC(=O)/C(C#N)=C\c2c(C)[nH]c3ccccc23)cc1 (centres undefined)	-15.7%	25.1µM*	-23.9%	-6.6	10µM*[quencher]
O=C(CCN1C(=O)S/C(=C\C=C\c2ccccc2)C1=O)Nc1ccc(O)cc1	x	x	-10.9%	0.8	x
O=[N+]([O-])c1cc(Br)c(O)c(/C=N/Nc2nnnn2-c2cccc3ccccc23)c1	15.8µM*	u	-26.8%	0.3	u
CCN(c1ccccc1)S(=O)(=O)c1nnc(NC(=O)C(C)C)s1	x	x	-10.0%	2.6	x
COc1cccc(NC(=O)Nc2nnc(N3C(C)CCCC3C)s2)c1 (centres undefined)	u	u	-20.2%	-2.8	10µM*[quencher]
N=c1c(-c2nc3ccccc3[nH]2)cc(C(=O)c2ccco2)nn1-c1ccccc1	15.8µM*	9.6%	-7.1%	-3.9	u
Cc1ccc(O)c(N)c1	x	x	-14.3%	x	x
Cc1ccc(CNC(=O)CN2CCN(Cc3ccc(F)cc3)C2=O)cc1	-2.8%	-0.2%	-18.5%	x	-2.7%
Cc1ccc(-c2[nH]c(-c3ccc(C(=O)O)cc3)nc2-c2ccccc2)cc1	-17.8%	7.1%	-9.6%	2.8	-18.3%
O=C(O)c1ccc(NC2=C/C(=N/S(=O)(=O)c3ccccc3)c3ccccc3C2=O)cc1	14.1µM*	u	2.82µM*	-46.7*	u
